# The list is not random: actives were taken first. Their share in the collection is about 1.3%.
# TrxR1 substrate: qHTS Assay for Substrates of Mammalian Selenoprotein Thioredoxin Reductase 1 (TrxR1): qHTS. Thioredoxin reductase 1, cytoplasmic (Rattus norvegicus), O89049. purified TrxR1 substrate turnover, NADPH consumption readout. Potency, µM (top dose mostly 114 µM), without a hit: top-dose activity change, negative = substrate turnover. hit rate 0.01% among 390,000. AID 588456, 2011; note: potency is the fitted concentration of half-maximal effect; % is set by controls: 0 for no effect and ±100 for the full control effect; nearly all actives have a fitted effect of over 50% in size
# Target sequence (O89049 whole entry, looked up): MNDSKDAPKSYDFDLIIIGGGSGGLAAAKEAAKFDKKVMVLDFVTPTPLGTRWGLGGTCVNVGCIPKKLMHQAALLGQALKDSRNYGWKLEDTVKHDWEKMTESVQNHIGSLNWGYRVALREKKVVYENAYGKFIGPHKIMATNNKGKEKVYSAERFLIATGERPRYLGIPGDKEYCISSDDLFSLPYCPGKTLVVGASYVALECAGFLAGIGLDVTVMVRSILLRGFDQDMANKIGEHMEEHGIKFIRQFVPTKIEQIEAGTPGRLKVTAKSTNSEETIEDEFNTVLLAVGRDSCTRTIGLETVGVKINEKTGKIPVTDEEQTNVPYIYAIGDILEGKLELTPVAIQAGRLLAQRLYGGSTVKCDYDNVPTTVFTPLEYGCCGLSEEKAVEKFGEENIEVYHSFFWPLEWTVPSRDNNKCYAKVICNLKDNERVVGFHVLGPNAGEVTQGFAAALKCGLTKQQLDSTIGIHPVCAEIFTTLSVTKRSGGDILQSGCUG
#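 Rat TrxR1, dispensed at 90 nM, was prereduced with 400 uM NADPH (final) for 5 min at ~22 deg C, then incubated with compound 15 min before 400 uM selenite. A first-read NADPH fluorescence drop versus no-compound background flagged substrates.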
# IDH1 R132H inh: qHTS for Inhibitors of mutant isocitrate dehydrogenase 1 (IDH1): qHTS; Isocitrate dehydrogenase [NADP] cytoplasmic (Homo sapiens), O75874; Potency, µM (series often up to 76.6 µM), without a hit: at the highest dose activity change, negative = inhibition, most hits filed as inhibitors; IDH1-R132H enzyme, NADPH consumption, diaphorase/resazurin fluorescence; hit rate 0.093% among 390,000; note: potency is the fitted concentration of half-maximal effect; % is set by controls: 0 for no effect and ±100 for the full control effect; nearly all actives have a fitted effect of over 65% in size
#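 IDH1-R132H (0.5 ug/mL dispensed) in pH 7.5 Tris buffer was preincubated 30 min with compound, then given a substrate mix of 0.016 mM NADPH and 2 mM alpha-KG for 80 min at room temperature; remaining NADPH was read by diaphorase/resazurin fluorescence.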
# Apoferritin bind: qHTS Assay for Identification of Novel General Anesthetics | hit rate 0.074% among 350,000 | Ferritin light chain (Equus caballus), P02791 | apoferritin/1-aminoanthracene competitive binding, fluorescence | AID 485281, 2010 | Potency, µM (series often up to 77.5 µM), inactives show top-dose activity change, negative = displacement, most hits filed as inhibitors; note: potency is the fitted concentration of half-maximal effect; % is set by controls: 0 for no effect and ±100 for the full control effect; nearly all actives have a fitted effect of over 20% in size
# Target sequence (P02791 2-175 limits assumed): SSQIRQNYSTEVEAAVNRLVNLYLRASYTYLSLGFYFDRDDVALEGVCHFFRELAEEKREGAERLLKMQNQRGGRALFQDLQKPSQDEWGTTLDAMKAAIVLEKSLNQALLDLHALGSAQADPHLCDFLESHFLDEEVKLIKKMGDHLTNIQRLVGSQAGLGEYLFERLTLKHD
#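 Read-out: endpoint 1-AMA fluorescence, excitation 380 nm and emission 535 nm, after compounds sit 10 min at room temperature with 10 uM horse-spleen apoferritin in 50% saturated 1-AMA/PBS. Values come from four-parameter Hill fits.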
# GALK inhibitor: qHTS Assay for Inhibitors of Human Galactokinase (GALK). AID 1868, 2009. Purified GALK, Kinase-Glo residual ATP luminescence. hit rate 0.007% among 270,000. Potency, µM (series often up to 57.5 µM), for inactives: top-dose activity change, negative = inhibition, hits mostly inhibitors. P51570; note: potency is the fitted concentration of half-maximal effect; % is set by controls: 0 for no effect and ±100 for the full control effect
#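 ATP-depletion format; final 35 uM ATP, 100 uM D-galactose, 5 nM enzyme; pH 8.0 HEPES/Mg2+ buffer; 60 min RT; luminescence read 10 min after detection reagent.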
# PKM2 act: qHTS Assay for Activators of Human Muscle isoform 2 Pyruvate Kinase. Pyruvate kinase PKM (Homo sapiens), P14618. purified PKM2, Kinase-Glo ATP luminescence, activation; response scale: 0% is enzyme alone, no compound. Potency, µM (top dose mostly 57.5 µM), for inactives: top-dose activation, actives largely listed as activators. hit rate 0.34% among 260,000. AID 1631, 2009; note: potency is the fitted concentration of half-maximal effect; % is set by controls: 0 for no effect and ±100 for the full control effect; nearly all actives have a fitted effect of over 55% in size
#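 hPK-M2, >95% pure; 0.1 mM ADP / 0.5 mM PEP final; imidazole pH7.2 buffer w/ 7 mM MgCl2, 50 mM KCl; 1 h RT; Kinase-Glo lum. Intermediate enzyme activity for dual inhibitor/activator qHTS.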
# TrxR1 inh-1: qHTS Assay for Inhibitors of Mammalian Selenoprotein Thioredoxin Reductase 1 (TrxR1): qHTS; Thioredoxin reductase 1, cytoplasmic (Rattus norvegicus), O89049; recombinant rTrxR1, NADPH fluorescence consumption, selenite substrate; Potency, µM (highest dose often 114 µM), inactives show top-dose activity change, negative = inhibition, most hits filed as inhibitors; hit rate 1% among 390,000; note: potency is the fitted concentration of half-maximal effect; % is set by controls: 0 for no effect and ±100 for the full control effect; nearly all actives have a fitted effect of over 65% in size
#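 Rat TrxR1 (90 nM in the dispensed reagent) was pre-reduced with 400 uM NADPH for 5 min at room temperature, then incubated with compound for 15 min. After 400 uM selenite was added, NADPH fluorescence (Ex 340/Em 450 nm) was followed for 8 min.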
# TRb SRC2 Alpha: Protein Interaction Secondary Assay for Inhibitors of the Interaction of Thyroid Hormone Receptor and Steroid Receptor Coregulator 2, Alpha Screen. shares compounds with TrxR1 inh-1. AlphaScreen TRb LBD-SRC2 peptide binding, luminescence. Potency, µM. hit rate 50% among 30; calls by dose curve
# HepG2 tox: Cell Viability Secondary Assay for Inhibitors of the Interaction of Thyroid Hormone Receptor and Steroid Receptor Coregulator 2. shares compounds with TrxR1 inh-1. HepG2 viability, ATP luminescence (CellTiter-Glo), 72 h. Potency, µM. hit rate 50% among 40. AID 2447, 2010; calls by dose curve
# AR SRC2 FP: Androgen Receptor Selectivity Assay for Inhibitors of the Interaction of Thyroid Hormone Receptor and Steroid Receptor Coregulator 2; shares compounds with TrxR1 inh-1; calls only; AR-LBD Tx-SRC2-3 fluorescence polarization, 3 h; 25 tested, under 10 active; call rule not given here
# PPARg DRIP2 FP: PPAR gamma Selectivity Assay For Inhibitors of the Interaction of Thyroid Hormone Receptor and Steroid Receptor Coregulator 2. AID 2449, 2010. shares compounds with TrxR1 inh-1. PPARg LBD / Texas Red DRIP-2 peptide, fluorescence polarization, 3 h. Potency, µM. 25 tested, under 10 active; calls by dose curve
# VDR-SRC2 FP sel: Vitamin D Receptor Selectivity Assay for Inhibitors of the Interaction of Thyroid Hormone Receptor and Steroid Receptor Coregulator 2 | VDR LBD/SRC2-3 peptide, fluorescence polarization, 3 h | shares compounds with TrxR1 inh-1 | AID 2455, 2010 | Potency, µM | 25 tested, under 10 active; calls by dose curve
# TRb-SRC2 FP Fluo: Secondary Confirmation Assay for Inhibitors of the Interaction of Thyroid Hormone Receptor and Steroid Receptor Coregulator 2, Fluorescein Fluoroprobe; Potency, µM; AID 2487, 2010; 20 tested, under 10 active; shares compounds with TrxR1 inh-1; TRb LBD / fluorescein-SRC2 peptide, fluorescence polarization; call rule not given here
# GR inh: qHTS Assay for Inhibitors of Mammalian Selenoprotein Thioredoxin Reductase 1 (TrxR1): Counterassay in Glutathione Reductase (GR); shares compounds with TrxR1 inh-1; 55 tested, under 10 active; activity change, negative = inhibition, % at 57.1 µM; purified GR, DTNB reduction absorbance 405 nm kinetic
# TrxR1 inh-2: qHTS Assay for Inhibitors of Mammalian Selenoprotein Thioredoxin Reductase 1 (TrxR1): Hit Validation in Primary Screen. shares compounds with TrxR1 inh-1. recombinant TrxR1, NADPH fluorescence consumption, selenite substrate. Potency, µM, usual class: inhibitors. hit rate 50% among 55. AID 652023, 2013
# TrxR1 insulin: qHTS Assay for Inhibitors of Mammalian Selenoprotein Thioredoxin Reductase 1 (TrxR1): Insulin MOA Assay; shares compounds with TrxR1 inh-1; TrxR1 Trx-coupled insulin reduction, NADPH absorbance 340 nm; Potency, µM; hit rate 20% among 55; AID 652037, 2013;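 active = compounds with a measured potency under 100 micromolar; inconclusive = filed, but no rule given; inactive = potency at or above that, or unmeasurable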
# TrxR1 inh-3: qHTS Assay for Inhibitors of Mammalian Selenoprotein Thioredoxin Reductase 1 (TrxR1): DTNB Assay | shares compounds with TrxR1 inh-1 | Potency, µM | AID 652256, 2013 | hit rate 90% among 55 | purified TrxR1, DTNB reduction, A412;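 active = a half-inhibiting concentration could be measured and was below 100 µM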
# * hit, by the source's call; i = inactive; ? = inconclusive; / = no result shown; ! = repeats disagree; [ ] = dose if it differs, or a comment. Unless noted, calls come from the whole dose curve; as a rule, active = well fitted curve in the direction sought with a large enough effect; inconclusive = small, poorly fitted or top-dose-only effect, or another doubt; inactive = no such curve, though single readings can be large; an effect the other way counts as inactive or inconclusive.
SMILES,TrxR1 substrate,IDH1 R132H inh,Apoferritin bind,GALK inhibitor,PKM2 act,TrxR1 inh-1,TRb SRC2 Alpha,HepG2 tox,AR SRC2 FP,PPARg DRIP2 FP,VDR-SRC2 FP sel,TRb-SRC2 FP Fluo,others
CS(=O)(=O)c1ccc(C(=O)OCC(=O)NC(=O)NC2CCCCC2)cc1[N+](=O)[O-],-4%,/,/,/,/,7.1µM*,17µM*,i,i,?,49µM*,14µM*,
Cc1ccc(F)cc1NC(=O)COC(=O)c1ccc(S(C)(=O)=O)c([N+](=O)[O-])c1,1%,/,/,/,/,2µM*,i,13µM*,/,/,/,i,
CC1CCN(C(=O)C(C)OC(=O)c2ccc(S(C)(=O)=O)c([N+](=O)[O-])c2)CC1 (configuration not stated),5%,/,/,/,/,11µM*,7.3µM*,i,i,i,i,3.6µM*,
Fc1ccc(/C=C2\CCCC3=C2Nc2ncnn2C3c2ccc(F)cc2)cc1 (configuration not stated),1%[57.1 µM],-3%,?,0%,23%,0.71µM*,/,/,/,/,/,/,GR inh=-16;TrxR1 inh-2=3*;TrxR1 insulin=i;TrxR1 inh-3=0.25µM*
COc1cccc(CNC(=O)COC(=O)c2ccc(S(C)(=O)=O)c([N+](=O)[O-])c2)c1,0%,/,/,/,/,1.3µM*,i,i,i,i,i,i,
COc1ccc(/C=C/C(=O)Nc2nc(-c3cccs3)ns2)cc1OC,14%,-3%,172%,/,/,36%,/,/,/,/,/,/,
CC(CCc1ccccc1)NC(=O)Cn1ncc2c3ccccc3n(Cc3ccccc3F)c2c1=O (configuration not stated),14%,-3%,-10%,/,/,21%,/,/,/,/,/,/,
CN(CCCNC(=O)c1cc2c(=O)n(C)c3ccccc3c2s1)Cc1ccccc1,35%,-6%,-14%,/,/,-7%,/,/,/,/,/,/,
O=C(CCS(=O)(=O)c1nc(-c2cccs2)cc(C(F)(F)F)n1)Nc1ccc(OC(F)(F)F)cc1,6%,?,-22%,/,/,-3%,/,/,/,/,/,/,
O=C(c1ccc(-c2ccc([N+](=O)[O-])cc2)o1)N1CCCCCCC1,-11%,-10%,/,/,/,5µM*,/,/,/,/,/,/,GR inh=-19;TrxR1 inh-2=4.7*;TrxR1 insulin=i;TrxR1 inh-3=1µM*
CS(=O)(=O)c1ccc(C(=O)OCC(=O)NCC2CCCO2)cc1[N+](=O)[O-] (configuration not stated),2%,/,/,/,/,3.5µM*,i,?,i,i,i,i,
CCc1ccccc1NC(=O)c1ccc(F)c(S(=O)(=O)N2CCN(c3ccccc3OC)CC2)c1,-2%[57.1 µM],6%,-7%,/,/,7%[57.1 µM],/,/,/,/,/,/,
C1=CN2CC=Cc3cc(/C=C/c4ccnc5ccccc45)cc(c32)C1,7%[0.0914 µM],/,/,/,/,?,/,/,/,/,/,/,
Cn1cccc1C(=O)NC(=O)COC(=O)c1ccc(S(C)(=O)=O)c([N+](=O)[O-])c1,-3%,8%,/,/,/,4.5µM*!,27µM*,?,i,52µM*,?,?,

# Bioassay records from PubChem BioAssay.
